# Measurements from the supplement of paper PMC4466140.
# How the values were obtained:
# Assay in all cases: SPOT peptide array binding signal intensity (averaged, normalized) (arbitrary units (background-subtracted, floor 0; scale differs between SH3 domains)); higher = stronger binding of the SH3 domain to the peptide
# [1] = molecular target: CaNbp2
# Procedure, shortened: (§1)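 To measure binding, SH3 domains from four yeast species were fused to GST, expressed in E. coli BL21(DE3) and purified on glutathione Sepharose. Each domain was incubated at 10 μg/ml overnight at 4°C on cellulose membranes with synthetic 15-mer peptides whose cysteines were replaced by serines. Anti-GST antibody, an HRP anti-mouse secondary and luminol were used for detection, and images were quantified with Genespotter. Reported binding signal is normalized, background-subtracted spot intensity averaged over replicates, in arbitrary units that differ between domains.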
# [2] = molecular target: CaRvs167
# Procedure, shortened: as §1
# [3] = molecular target: CaRvs167-3
# Procedure, shortened: as §1
# [4] = molecular target: CaSho1
# Procedure, shortened: as §1
# [5] = molecular target: CaSla1-D1-D2
# Procedure, shortened: as §1
# [6] = molecular target: CaSla1-D3
# Procedure, shortened: as §1
# [7] = molecular target: ScAbp1
# Procedure, shortened: as §1
# [8] = molecular target: ScBbc1
# Procedure, shortened: as §1
# [9] = molecular target: ScBem1-D1
# Procedure, shortened: as §1
# [10] = molecular target: ScBzz1-D1
# Procedure, shortened: as §1
# [11] = molecular target: ScBzz1-D2
# Procedure, shortened: as §1
# [12] = molecular target: ScCyk3
# Procedure, shortened: as §1
# [13] = molecular target: ScFus1
# Procedure, shortened: as §1
# [14] = molecular target: ScHof1
# Procedure, shortened: as §1
# [15] = molecular target: ScHse1
# Procedure, shortened: as §1
# [16] = molecular target: ScLsb1
# Procedure, shortened: as §1
# [17] = molecular target: ScLsb2
# Procedure, shortened: as §1
# [18] = molecular target: ScLsb3
# Procedure, shortened: as §1
# [19] = molecular target: ScLsb4
# Procedure, shortened: as §1
# [20] = molecular target: ScMyo3
# Procedure, shortened: as §1
# [21] = molecular target: ScMyo5
# Procedure, shortened: as §1
# [22] = molecular target: ScNbp2
# Procedure, shortened: as §1
# [23] = molecular target: ScPex13
# Procedure, shortened: as §1
# [24] = molecular target: ScRvs167
# Procedure, shortened: as §1
# [25] = molecular target: ScSho1
# Procedure, shortened: as §1
# [26] = molecular target: ScSla1-D1-D2
# Procedure, shortened: as §1
# [27] = molecular target: ScSla1-D3
# Procedure, shortened: as §1
# [28] = molecular target: SpAbp1-D1
# Procedure, shortened: as §1
# [29] = molecular target: SpBbc1
# Procedure, shortened: as §1
# [30] = molecular target: SpBzz1-D1
# Procedure, shortened: as §1
# [31] = molecular target: SpBzz1-D2
# Procedure, shortened: as §1
# [32] = molecular target: SpCyk3
# Procedure, shortened: as §1
# [33] = molecular target: SpHof1
# Procedure, shortened: as §1
# [34] = molecular target: SpHof1-2
# Procedure, shortened: as §1
# [35] = molecular target: SpHof1-3
# Procedure, shortened: as §1
# [36] = molecular target: SpHse1
# Procedure, shortened: as §1
# [37] = molecular target: SpLsb1
# Procedure, shortened: as §1
# [38] = molecular target: SpLsb4
# Procedure, shortened: as §1
# [39] = molecular target: SpMyo1
# Procedure, shortened: as §1
# [40] = molecular target: SpNbp2
# Procedure, shortened: as §1
# [41] = molecular target: SpPex13
# Procedure, shortened: as §1
# [42] = molecular target: SpRvs167
# Procedure, shortened: as §1
# [43] = molecular target: SpSla1-D1-D2
# Procedure, shortened: as §1
# [44] = molecular target: SpSla1-D3
# Procedure, shortened: as §1
# [45] = molecular target: AgAbp1
# Procedure, shortened: as §1
# [46] = molecular target: AgBbc1
# Procedure, shortened: as §1
# [47] = molecular target: AgBem1-D1
# Procedure, shortened: as §1
# [48] = molecular target: AgBzz1-D1
# Procedure, shortened: as §1
# [49] = molecular target: AgBzz1-D2
# Procedure, shortened: as §1
# [50] = molecular target: AgCyk3
# Procedure, shortened: as §1
# [51] = molecular target: AgFus1
# Procedure, shortened: as §1
# [52] = molecular target: AgHof1
# Procedure, shortened: as §1
# [53] = molecular target: AgHse1
# Procedure, shortened: as §1
# [54] = molecular target: AgLsb1
# Procedure, shortened: as §1
# [55] = molecular target: AgLsb4
# Procedure, shortened: as §1
# [56] = molecular target: AgMyo5
# Procedure, shortened: as §1
# [57] = molecular target: AgNbp2
# Procedure, shortened: as §1
# [58] = molecular target: AgRvs167
# Procedure, shortened: as §1
# [59] = molecular target: AgSho1
# Procedure, shortened: as §1
# [60] = molecular target: AgSla1-D1-D2
# Procedure, shortened: as §1
# [61] = molecular target: AgSla1-D3
# Procedure, shortened: as §1
# [62] = molecular target: CaAbp1-D1
# Procedure, shortened: as §1
# [63] = molecular target: CaAbp1-D2
# Procedure, shortened: as §1
# [64] = molecular target: CaBbc1
# Procedure, shortened: as §1
# [65] = molecular target: CaBem1-D1
# Procedure, shortened: as §1
# [66] = molecular target: CaBzz1-D1
# Procedure, shortened: as §1
# [67] = molecular target: CaBzz1-D2
# Procedure, shortened: as §1
# [68] = molecular target: CaCyk3
# Procedure, shortened: as §1
# [69] = molecular target: CaFus1
# Procedure, shortened: as §1
# [70] = molecular target: CaHof1
# Procedure, shortened: as §1
# [71] = molecular target: CaHse1
# Procedure, shortened: as §1
# [72] = molecular target: CaLsb1
# Procedure, shortened: as §1
# [73] = molecular target: CaLsb4
# Procedure, shortened: as §1
# [74] = molecular target: CaMyo5
# Procedure, shortened: as §1
binder,measurement,setting,value
FYHRPAPKPPVTKKV,SPOT peptide array binding signal intensity,[1],843
same,SPOT peptide array binding signal intensity,[2],3
same,SPOT peptide array binding signal intensity,[3],≤ 0
same,SPOT peptide array binding signal intensity,[4],≤ 0
same,SPOT peptide array binding signal intensity,[5],105
same,SPOT peptide array binding signal intensity,[6],45.2
same,SPOT peptide array binding signal intensity,[7],87.5
same,SPOT peptide array binding signal intensity,[8],330
same,SPOT peptide array binding signal intensity,[9],4
same,SPOT peptide array binding signal intensity,[10],678
same,SPOT peptide array binding signal intensity,[11],39
same,SPOT peptide array binding signal intensity,[12],≤ 0
same,SPOT peptide array binding signal intensity,[13],≤ 0
same,SPOT peptide array binding signal intensity,[14],≤ 0
same,SPOT peptide array binding signal intensity,[15],≤ 0
same,SPOT peptide array binding signal intensity,[16],32.5
same,SPOT peptide array binding signal intensity,[17],106
same,SPOT peptide array binding signal intensity,[18],53
same,SPOT peptide array binding signal intensity,[19],3
same,SPOT peptide array binding signal intensity,[20],284
same,SPOT peptide array binding signal intensity,[21],459
same,SPOT peptide array binding signal intensity,[22],1680
same,SPOT peptide array binding signal intensity,[23],530
same,SPOT peptide array binding signal intensity,[24],12.8
same,SPOT peptide array binding signal intensity,[25],12
same,SPOT peptide array binding signal intensity,[26],238
same,SPOT peptide array binding signal intensity,[27],475
same,SPOT peptide array binding signal intensity,[28],50.5
same,SPOT peptide array binding signal intensity,[29],19.2
same,SPOT peptide array binding signal intensity,[30],647
same,SPOT peptide array binding signal intensity,[31],2.5
same,SPOT peptide array binding signal intensity,[32],2
same,SPOT peptide array binding signal intensity,[33],12.5
same,SPOT peptide array binding signal intensity,[34],≤ 0
same,SPOT peptide array binding signal intensity,[35],≤ 0
same,SPOT peptide array binding signal intensity,[36],≤ 0
same,SPOT peptide array binding signal intensity,[37],8
same,SPOT peptide array binding signal intensity,[38],54
same,SPOT peptide array binding signal intensity,[39],132
same,SPOT peptide array binding signal intensity,[40],9
same,SPOT peptide array binding signal intensity,[41],6
same,SPOT peptide array binding signal intensity,[42],9.33
same,SPOT peptide array binding signal intensity,[43],≤ 0
same,SPOT peptide array binding signal intensity,[44],≤ 0
KNPRRQLQIPRQQPS,SPOT peptide array binding signal intensity,[45],242
same,SPOT peptide array binding signal intensity,[46],60.8
same,SPOT peptide array binding signal intensity,[47],73
same,SPOT peptide array binding signal intensity,[48],77
same,SPOT peptide array binding signal intensity,[49],44
same,SPOT peptide array binding signal intensity,[50],≤ 0
same,SPOT peptide array binding signal intensity,[51],9.5
same,SPOT peptide array binding signal intensity,[52],55.8
same,SPOT peptide array binding signal intensity,[53],142
same,SPOT peptide array binding signal intensity,[54],100
same,SPOT peptide array binding signal intensity,[55],25
same,SPOT peptide array binding signal intensity,[56],7
same,SPOT peptide array binding signal intensity,[57],16.5
same,SPOT peptide array binding signal intensity,[58],2.67
same,SPOT peptide array binding signal intensity,[59],≤ 0
same,SPOT peptide array binding signal intensity,[60],44
same,SPOT peptide array binding signal intensity,[61],2.5
same,SPOT peptide array binding signal intensity,[62],728
same,SPOT peptide array binding signal intensity,[63],464
same,SPOT peptide array binding signal intensity,[64],218
same,SPOT peptide array binding signal intensity,[65],73
same,SPOT peptide array binding signal intensity,[66],84
same,SPOT peptide array binding signal intensity,[67],42
same,SPOT peptide array binding signal intensity,[68],7
same,SPOT peptide array binding signal intensity,[69],208
same,SPOT peptide array binding signal intensity,[70],≤ 0
same,SPOT peptide array binding signal intensity,[71],1
same,SPOT peptide array binding signal intensity,[72],0.5
same,SPOT peptide array binding signal intensity,[73],51.5
same,SPOT peptide array binding signal intensity,[74],5
same,SPOT peptide array binding signal intensity,[1],333
same,SPOT peptide array binding signal intensity,[2],12
same,SPOT peptide array binding signal intensity,[3],11.8
same,SPOT peptide array binding signal intensity,[4],47.5
same,SPOT peptide array binding signal intensity,[5],148
same,SPOT peptide array binding signal intensity,[6],1.25
same,SPOT peptide array binding signal intensity,[7],146
same,SPOT peptide array binding signal intensity,[8],7.25
same,SPOT peptide array binding signal intensity,[9],29
same,SPOT peptide array binding signal intensity,[10],47.5
same,SPOT peptide array binding signal intensity,[11],8
same,SPOT peptide array binding signal intensity,[12],15
same,SPOT peptide array binding signal intensity,[13],98
same,SPOT peptide array binding signal intensity,[14],0.75
same,SPOT peptide array binding signal intensity,[15],527
same,SPOT peptide array binding signal intensity,[16],162
same,SPOT peptide array binding signal intensity,[17],2
same,SPOT peptide array binding signal intensity,[18],132
same,SPOT peptide array binding signal intensity,[19],12
same,SPOT peptide array binding signal intensity,[20],2
same,SPOT peptide array binding signal intensity,[21],1
same,SPOT peptide array binding signal intensity,[22],173
same,SPOT peptide array binding signal intensity,[23],≤ 0
same,SPOT peptide array binding signal intensity,[24],13.5
same,SPOT peptide array binding signal intensity,[25],95
same,SPOT peptide array binding signal intensity,[26],442
same,SPOT peptide array binding signal intensity,[27],21
same,SPOT peptide array binding signal intensity,[28],306
same,SPOT peptide array binding signal intensity,[29],1
same,SPOT peptide array binding signal intensity,[30],240
